Screening results deposited in PubChem BioAssay by Broad Institute.
Compounds with a hit are over-represented: about 2.2% of the library has one in this group of screens.
Beta apoptosis = inhibitors of cytokine-induced beta cell apoptosis, primary screen, luminescence | AID 435005, 2010 | 300,000 tested, 0.8% active | protection from apoptosis, % (no concentration beside the values) | INS-1E cytokine-induced death, ATP luminescence, 48 h; percent of positive-control rescue, neutral wells zero;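 active = Every replicate reaches about 75%, or at least half do and their mean reaches it too, limit read from the data; inconclusive = At least half of replicates reach the limit but their mean does not; inactive = Under half of replicates reach the limit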;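 note: 0% = cytokine-treated negative control wells and 100% = positive control rescue; higher means more ATP so stronger rescue from cytokine killing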
Calb FLC = C. albicans growth inhibition with fluconazole, primary screen, CaCi-2 strain, Alamar Blue fluorescence | growth inhibition, % (test concentration not listed) | C. albicans CaCi-2 (fluconazole-resistant clinical isolate) + fluconazole, 48 h | 300,000 tested, 0.57% active | AID 1979, 2009;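 active = growth inhibition above about 58% in most replicates, limit read from the data, passing the limit was not always enough; inconclusive = exactly half the replicates above a set limit; inactive = most replicates below a set limit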;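 note: all wells also contain fluconazole at 8 µg/ml as a sub-toxic cotreatment; 0% = median of DMSO wells and 100% = median of geldanamycin control wells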
CSC inhib = cancer stem cell viability inhibitors, primary screen, luminescence | cancer stem cell-like cells viability | inhibition, % at 7.5 µM | 300,000 tested, 1.1% active | AID 2717, 2010; in the data active = inhibition above about 75%; inconclusive = no clear call, values can overlap the other calls; tested in HMLE shEcad cells
Shn3 3UTR inh = reduction of Shn3 3'UTR firefly luciferase signal, primary screen, Schnurri-3 inhibitor project, cell-based, Clone20 osteoblasts, set 2. AID 588674, 2011. Clone20 osteoblast Shn3 3'UTR firefly luciferase, 24 h. 360,000 tested, 0.52% active. inhibition, % at 12.5 µM;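 active = mean inhibition of at least 75% with every replicate also reaching 75%; inconclusive = mean inhibition at least 75% but some replicate below; inactive = mean inhibition below 75%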;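 note: 0% = median of neutral control wells and 100% = pilot-screen positive control compound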
PfHsp90 set2 = growth inhibition of PfHsp90-expressing yeast, primary screen, antimalarial PfHsp90 inhibitor project, S. cerevisiae, BacTiter-Glo luminescence, single point, set 2; BacTiter-Glo ATP, 48 h; yeast lacking PDR1 and PDR3 efflux regulators; 310,000 tested, 0.32% active; AID 504621, 2011; inhibition, % at 9.4 µM;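 active = every replicate shows inhibition above about 80%, whatever the replicate mean, limit read from the data; inconclusive = mean inhibition reaches the set limit but some replicate falls short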;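 note: 0% = DMSO neutral controls and 100% = 20 µM radicicol positive controls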
Active calls of the source: *.

Results for CCS(=O)(=O)c1ccc(O)c(NC(=O)c2cc(OC)c(OC)c(OC)c2)c1 ?
Beta apoptosis: 0; Calb FLC: -6; CSC inhib: -1; Shn3 3UTR inh: -3; PfHsp90 set2: -36

Results for Cc1ccc(NC(=S)N2CC(C)OC(C)C2)cc1C (stereo not given) ?
Beta apoptosis: 2; Calb FLC: 4; CSC inhib: -15; Shn3 3UTR inh: 31; PfHsp90 set2: 5

What do the screens show for `COc1ccc(-c2csc3ncnc(Sc4nnnn4C)c23)cc1`?
Beta apoptosis: -18; CSC inhib: 52; Shn3 3UTR inh: 19; PfHsp90 set2: 9

How did CC1CCCC(NCC(O)COC(c2ccc(F)cc2)c2ccc(F)cc2)C1C (stereo not given) do in these assays?
Beta apoptosis: 44; Calb FLC: 8; CSC inhib: 80*; Shn3 3UTR inh: 28; PfHsp90 set2: 2

Results for O=C(Cc1ccccc1[N+](=O)[O-])c1ccc2c(c1)OCO2 ?
Shn3 3UTR inh: -23; PfHsp90 set2: 16

How did COc1ccc2sc(N(CCCN(C)C)C(=O)c3ccc(S(=O)(=O)N4CCCC4)cc3)nc2c1 do in these assays?
Calb FLC: -1; CSC inhib: 7; Shn3 3UTR inh: -10; PfHsp90 set2: -7

Results for O=C1C(C2=NC(c3ccccn3)C3C(=O)N(c4ccc(OC(F)(F)F)cc4)C(=O)C23)=C(O)c2ccccc21 (stereo not given) ?
Beta apoptosis: 81*; Calb FLC: -1; CSC inhib: 30; Shn3 3UTR inh: 77; PfHsp90 set2: 17

How did COC(=O)c1c(NC(=O)c2cccc(S(=O)(=O)N3CCN(C)CC3)c2)sc(C)c1C do in these assays?
Calb FLC: -1; CSC inhib: 57; Shn3 3UTR inh: 16

How did CCN(c1ccccc1)S(=O)(=O)c1ccc(NC(=O)c2nc(S(C)(=O)=O)ncc2Cl)cc1 do in these assays?
Beta apoptosis: 98*; Calb FLC: 0; CSC inhib: 99*; Shn3 3UTR inh: 98*; PfHsp90 set2: 16

Results for Cn1ccc2c(-c3ccc(C(=O)O)cc3)cc3c(c21)C1CCC3C1 (stereo not given) ?
Shn3 3UTR inh: -51

What do the screens show for `CN1CCN(C(=S)C(=O)Nc2ccc(Br)cc2)CC1`?
Beta apoptosis: 3; Calb FLC: 3; CSC inhib: -5; Shn3 3UTR inh: 1

How did COc1cccc(C(=O)Oc2c(Br)cc(Br)cc2/C=N/NC(=O)c2cc(C)[nH]n2)c1 do in these assays?
Beta apoptosis: 81*; Calb FLC: -7; CSC inhib: 56; Shn3 3UTR inh: 82; PfHsp90 set2: -27

Results for Cc1ccc(/C=C2\SC(=S)N(CCCC(=O)NNC(=O)c3ccccc3O)C2=O)cc1 ?
Beta apoptosis: -2; Calb FLC: -3; CSC inhib: -6; Shn3 3UTR inh: 87*; PfHsp90 set2: -3

What do the screens show for `CCc1ccc(S(=O)(=O)Nc2ccc(O)c3c(=O)cc(-c4ccccc4Cl)oc23)cc1`?
Beta apoptosis: 4; Calb FLC: -7; CSC inhib: 15; Shn3 3UTR inh: 18; PfHsp90 set2: 19

What do the screens show for `Clc1ccc(CSc2nnc(-c3cccnc3)n2Cc2ccco2)c(Cl)c1`?
Beta apoptosis: -12; Calb FLC: 24; CSC inhib: 86*; Shn3 3UTR inh: 62; PfHsp90 set2: 5

Results for O=C(NC(Cc1ccc(O)cc1)C(=O)O)c1ccc2c(c1)OCO2 (stereo not given) ?
Beta apoptosis: -4; CSC inhib: -17; Shn3 3UTR inh: -17; PfHsp90 set2: 14

What do the screens show for `O=C(NC(NNc1ccc([N+](=O)[O-])cc1)(C(F)(F)F)C(F)(F)F)c1ccccc1Cl`?
Beta apoptosis: 1; Calb FLC: -29; CSC inhib: 9; Shn3 3UTR inh: -8

What do the screens show for `N/C(=N\N=Cc1ccc2c(c1)OCO2)NN=Cc1ccc2c(c1)OCO2`?
Shn3 3UTR inh: -8; PfHsp90 set2: 8

Results for COc1ccc(C2CC(c3c(O)cc(C)oc3=O)=NCCS2)c(OC)c1 (stereo not given) ?
CSC inhib: 80*; Shn3 3UTR inh: -12; PfHsp90 set2: 6

How did C=CCn1c(Sc2ncc([N+](=O)[O-])s2)n[nH]c1=O do in these assays?
Beta apoptosis: 60; Calb FLC: 10; CSC inhib: 106*; Shn3 3UTR inh: 5; PfHsp90 set2: 12

How did O=c1cc(-c2ccccc2)[nH]n1-c1ccc([N+](=O)[O-])cc1 do in these assays?
Beta apoptosis: 40; Calb FLC: 19; CSC inhib: 138*; Shn3 3UTR inh: 21; PfHsp90 set2: 2

What do the screens show for `O=C(COC(=O)/C=C/c1ccc(F)cc1)NC1CCCCCC1`?
Beta apoptosis: -1; CSC inhib: 0; Shn3 3UTR inh: -7; PfHsp90 set2: -6

How did N#CC(C#N)=C(Nc1ccc(F)cc1)SCc1cccc(Br)c1 do in these assays?
Beta apoptosis: 105*; Calb FLC: inconclusive; CSC inhib: 119*; Shn3 3UTR inh: 77; PfHsp90 set2: -13

How did CCCCc1c(O)nc(SCC(=O)Nc2cccc3ccccc23)n(-c2ccccc2OC)c1=O do in these assays?
Beta apoptosis: -10; Calb FLC: 83*; CSC inhib: -3; Shn3 3UTR inh: 11; PfHsp90 set2: -2

How did CCN(CC)c1ccc(/C=N/NC(=O)c2cccc(S(=O)(=O)N3CCOCC3)c2)c(O)c1 do in these assays?
Beta apoptosis: 75*; Calb FLC: 102*; CSC inhib: 110*; Shn3 3UTR inh: 89*; PfHsp90 set2: -12

How did COCCNC(=O)C1(C)CCCN(C(=O)c2ccc3c(c2)CCO3)C1 (stereo not given) do in these assays?
Shn3 3UTR inh: 3

Results for F[B-](F)(F)c1cc2cc(Br)ccc2s1 ?
Shn3 3UTR inh: -6; PfHsp90 set2: 117*

Results for Cc1nn(C)c(C)c1CN(C)S(=O)(=O)c1ccc(F)cc1 ?
Beta apoptosis: 4; Calb FLC: 14; CSC inhib: 2; Shn3 3UTR inh: 29; PfHsp90 set2: 2

Results for CS/C(=N\S(=O)(=O)c1cccs1)Nc1ccc(Cl)cc1 ?
Beta apoptosis: -28; Calb FLC: 85*; CSC inhib: 4; Shn3 3UTR inh: -27; PfHsp90 set2: 19

Results for O=C(Cn1c2ccccc2c(=O)c2ccccc21)N/N=C/c1ccc(N2CCCC2)c([N+](=O)[O-])c1 ?
Beta apoptosis: 31; Calb FLC: 4; CSC inhib: 113*; Shn3 3UTR inh: 2; PfHsp90 set2: -26

Results for CCOc1cc(C)c(S(=O)(=O)Nc2ccc3cn[nH]c3c2)cc1C ?
Beta apoptosis: 89*; Calb FLC: 4; CSC inhib: -11; Shn3 3UTR inh: 87*; PfHsp90 set2: 3

Results for O=C(N/N=C/c1ccc(O)cc1)c1cc(-c2ccc3c(c2)OCO3)n[nH]1 ?
Beta apoptosis: 11; Calb FLC: 16; CSC inhib: 127*; Shn3 3UTR inh: -17; PfHsp90 set2: 9
